An excerpt weighted towards active compounds, which were near 3.5% of everything screened.
GPR151 ag: activators of human GPR151, primary screen, cell-based, PathHunter beta-arrestin, luminescence; G-protein coupled receptor 151 (Homo sapiens), Q8TDV0; PathHunter beta-arrestin GPR151 cells; activation, % at 11.2 µM; 650,000 compounds, 1% hits; in the data active means activation above about 4.9%;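 further: 0% = median of compound wells and 100% = cells with positive control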
MITF inh: MITF inhibitors, primary screen, biochemical, AlphaScreen, human; AlphaScreen MITF homodimerization, bead proximity signal; inhibition, % at 2.6 µM; 650,000 compounds, 0.91% hits; in the data active means inhibition above about 50%;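 further: 0% = vehicle wells with protein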
FBW7 activator: FBW7 E3 ligase activators, primary screen, biochemical, AlphaScreen, human; F-box/WD repeat-containing protein 7 (Homo sapiens), Q969H0; AlphaScreen FBW7–phospho-cyclin E peptide binding, activator screen; normalized activity (activation), % at 26.1 µM; 650,000 compounds, 0.13% hits; AID 1259310, 2017; in the data active means normalized activity above about 1.9%;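 further: purified mutant Fbw7 with reduced substrate affinity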
Target sequence (Q969H0 whole entry, looked up): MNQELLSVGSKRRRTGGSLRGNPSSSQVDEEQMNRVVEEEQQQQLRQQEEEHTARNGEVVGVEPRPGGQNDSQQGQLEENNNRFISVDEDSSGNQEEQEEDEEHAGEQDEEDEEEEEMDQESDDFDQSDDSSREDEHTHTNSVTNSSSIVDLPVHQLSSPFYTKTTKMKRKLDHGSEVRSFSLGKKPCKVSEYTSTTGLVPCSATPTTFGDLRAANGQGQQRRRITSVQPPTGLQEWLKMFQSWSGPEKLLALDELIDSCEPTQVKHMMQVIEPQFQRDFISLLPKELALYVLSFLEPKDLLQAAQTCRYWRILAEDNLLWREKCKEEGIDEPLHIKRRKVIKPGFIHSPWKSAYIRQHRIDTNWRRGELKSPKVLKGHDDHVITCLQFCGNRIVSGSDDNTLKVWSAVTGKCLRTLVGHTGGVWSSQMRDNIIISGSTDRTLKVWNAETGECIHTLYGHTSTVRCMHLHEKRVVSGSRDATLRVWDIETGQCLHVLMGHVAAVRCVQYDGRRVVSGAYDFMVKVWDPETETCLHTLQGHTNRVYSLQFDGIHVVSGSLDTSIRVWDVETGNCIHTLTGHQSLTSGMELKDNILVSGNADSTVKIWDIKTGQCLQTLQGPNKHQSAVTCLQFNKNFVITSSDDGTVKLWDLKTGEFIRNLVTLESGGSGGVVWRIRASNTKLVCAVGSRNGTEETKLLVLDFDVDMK
TEAD-YAP inh: TEAD-YAP interaction inhibition, primary screen, TEAD-YAP interaction inhibitor project, luminescence, HEK-TIYL cells; inhibition, % at 9.12 µM; 640,000 compounds, 1.4% hits; TEAD-Gal4/YAP UAS-luciferase luminescence; in the data active means inhibition above about 32%;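 further: 0% = median of test compound wells and 100% = reference inhibitor wells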
MITF inh conf: MITF inhibitors, retest of hits, confirmation, biochemical, AlphaScreen, triplicate; shares compounds with MITF inh; AlphaScreen MITF homodimerization, biotin/His-MITF beads; inhibition, % at 2.6 µM; 4,700 compounds, 16% hits; AID 1259372, 2018;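 active means inhibition above a cutoff derived from the DMSO control wells, cut at about 28% in these data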;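 further: 0% = MITF dimer wells with DMSO only; inhibitors lower the bead chemiluminescence by keeping MITF from dimerizing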
AlphaScreen DR: AlphaScreen optical interference compounds, dose response, counter-screen, biochemical, HTS. shares compounds with MITF inh. AlphaScreen optical interference counterscreen, cell-free. IC50, µM. 480 compounds, 6% hits. AID 1259373, 2018; call rule not given here
AlphaScreen intf2: AlphaScreen optical interference compounds, counter-screen for MITF inhibitor project, biochemical, triplicate. shares compounds with MITF inh. LysRS AlphaScreen counterscreen, signal interference. inhibition, % at 2.6 µM. 4,700 compounds, 7.6% hits. AID 1259376, 2018;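 active means inhibition above a cutoff derived from the DMSO control wells, cut at about 30% in these data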
An asterisk follows results filed as active; nt = not tested or not shown.

SMILES | GPR151 ag | MITF inh | FBW7 activator | TEAD-YAP inh | MITF inh conf | AlphaScreen intf2 | others
O=C(CN1CCN(CC(=O)c2ccco2)CC1)Nc1ccc2c(c1)OCCO2 | -1 | 69* | -1 | 0 | 10 | 17
Cc1ccccc1NC(=O)c1cccs1 | 0 | 0 | 0 | 7 | nt | nt
CCC(=O)c1ccccc1OCCCN1CCN(Cc2ccccc2)CC1 | 1 | 56* | 0 | 4 | 4 | 20
CCCCC[C@H](O)/C=C/[C@H]1[C@H](O)CC(=O)[C@@H]1C/C=C\CCCC(=O)NCCCCCNC(=O)CCCCC1SC[C@@H]2NC(=O)N[C@H]12 (some centres undefined) | 0 | 124* | nt | nt | 124* | 101*
O=C1CCCC2=C1C(c1ccc([N+](=O)[O-])o1)C1=C(CCCC1=O)O2 | 0 | 67* | 0 | -7 | 62* | 8 | AlphaScreen DR=>7.1
O=C(Nc1onc2c1CCC2)c1ccc2ccccc2c1 | 0 | -9 | 0 | -26 | nt | nt
COc1ccc(CN2CCN(C/C=C/c3ccccc3)CC2)cc1 | 0 | 47 | 0 | -3 | nt | nt
CCCN1CCC2(CC1)NC(=O)N(CC(=O)NCCc1ccccc1)C2=O | -2 | 10 | 0 | 4 | nt | nt
CCNC(=O)/C(=C\c1ccccc1)NC(=O)c1ccc(I)cc1 | 0 | 2 | 0 | 4 | nt | nt
CCOc1ccc(CN2CCCC(C(=O)N3CCCC3)C2)cc1 (centres undefined) | -1 | 68* | 0 | 0 | 4 | 15
O=C(Cn1c(=O)oc2ccccc21)Nc1ccc(C(=O)NCc2ccccc2)cc1 | 0 | -4 | 0 | -12 | nt | nt
O=[N+]([O-])c1ccccc1CN1CCN(C2CCCCC2)CC1 | 1 | 64* | 0 | -5 | 0 | 0
C[C@H]1C(=O)N2CCN(C(=O)NC3CCCCC3)C[C@@H]2C(=O)N1C | -1 | 78* | 0 | 8 | 74* | -9 | AlphaScreen DR=>6.5
COC(=O)c1ccc(NC(=O)c2cn(-c3ccccc3)nc2-c2cccnc2)cc1 | 1 | -17 | 0 | 5 | nt | nt
CCCOC(=O)/C(=C\c1cccc2ccccc12)NC(=O)c1ccccc1 | 2 | 11 | 0 | -10 | nt | nt
CCOCCCNC(=O)CCCn1c(=O)[nH]c2cc(OCC)c(OCC)cc2c1=O | 0 | -4 | 0 | -15 | nt | nt
Cc1ccc(C(=O)COC(=O)CCC(=O)c2ccccc2)cc1[N+](=O)[O-] | -1 | 12 | 0 | 11 | nt | nt
Cc1cc(C)cc(NC(=O)C(C)N2C(=O)c3ccccc3C2=O)c1 (centres undefined) | 2 | 0 | 0 | 1 | nt | nt
CCN1CCN(CCOCCOc2ccc3ccccc3c2Cl)CC1 | 0 | 51* | 0 | -4 | 6 | 12
COC(=O)c1cnc(-n2cncn2)c(Cl)c1 | -1 | 12 | 0 | 11 | nt | nt
CCOc1ccc(NC(=O)CSc2nnc(-c3ccncc3)n2CCCN(C)C)cc1 | -1 | 53* | 0 | 3 | 9 | 9
CC(C)OC(=O)C1=C(N)Oc2c(oc(CO)cc2=O)C1c1ccccc1Cl (centres undefined) | 0 | 12 | 0 | 19 | nt | nt
O=C(O)COc1nc(C(F)(F)F)ccc1NC(=O)c1ccccc1 | 0 | 2 | 0 | 5 | nt | nt
CCOC(=O)c1ccc(NC(=O)c2cc(C)ccc2C)cc1 | 2 | -2 | 0 | 11 | nt | nt
CCOC(=O)/C(Cl)=N\Nc1ccccc1 | 0 | 31 | 0 | 16 | nt | nt
SMILES | GPR151 ag | MITF inh | FBW7 activator | TEAD-YAP inh | MITF inh conf | AlphaScreen intf2 | others
CCN1CCN(C(c2ccc(OC)cc2OC)c2nnnn2C(C)(C)C)CC1 (centres undefined) | 2 | 0 | 0 | -4 | nt | nt
COc1ccc(Br)cc1C(=O)N/N=C/c1ccccc1F | -1 | 67* | 0 | -2 | 7 | 7
CCN1CCN(S(=O)(=O)/C=C/c2ccccc2)CC1 | 0 | 74* | 0 | 2 | -10 | -5
COc1ccc(CN2CCN(Cc3ccccn3)CC2)c(OC)c1OC | 0 | 59* | 0 | -7 | 12 | 18
COc1cc(CN2CCN(Cc3ccccc3[N+](=O)[O-])CC2)cc(OC)c1O | 1 | 60* | 0 | 0 | -2 | 6
CCN(CCCNC(=O)CNC(=O)Cn1cnc2ccccc2c1=O)Cc1ccccc1 | 1 | 7 | 0 | 2 | nt | nt
COC(=O)c1ccccc1NC(=O)C1CCCN1S(=O)(=O)c1cccc2cccnc12 (centres undefined) | 1 | -11 | 0 | -7 | nt | nt
COc1ccc(OC)c(C(=O)c2oc3ccc(Cl)cc3c2NC(C)=O)c1 | 1 | -6 | 0 | 8 | nt | nt
O=C(CNC1CCCCCC1)Nc1ccc(CN2CCCCC2)cc1 | 0 | 67* | 0 | 5 | 8 | 15
COc1cc2cc3c(N)c(C(=O)Nc4cccc(C(C)=O)c4)sc3nc2cc1OC | -1 | 9 | 0 | 3 | nt | nt
CCOc1ccc2nc(N3CCCC(C(=O)Nc4ccc(NC(C)=O)cc4)C3)sc2c1 (centres undefined) | 0 | -8 | 0 | -36 | nt | nt
COc1cccc(-c2noc(CCC(=O)Nc3ccccc3Cl)n2)c1 | -2 | -6 | 0 | -20 | nt | nt
CCCn1cc(NC(=O)c2cc(-c3ccccc3N)no2)cn1 | 1 | 73* | 0 | -17 | -17 | -1
CCN1CCN(CCOCCOc2ccccc2-c2ccccc2)CC1 | 0 | 64* | 0 | 4 | 8 | 17
CC(=O)c1ccccc1C(=O)N1CCC(CCC(=O)NCC2CCCO2)CC1 (centres undefined) | 0 | -16 | 1 | -31 | nt | nt
COc1ccc(-c2cnn3ccc(NCc4cccnc4)nc23)cc1OC | 1 | 55* | 0 | 17 | 3 | 5
O=C(Nc1ccc(C(=O)N2CCOCC2)cc1)c1ncoc1-c1cccs1 | -2 | 23 | 0 | 3 | nt | nt
COc1ccc(Br)cc1CN1CCN(C(=O)c2ccccc2F)CC1 | -3 | 65* | 1 | -3 | 5 | 15
CC(C(=O)N(C)Cc1ccccc1)N1CCN(C/C=C/c2ccccc2)CC1 (centres undefined) | -1 | 59* | 0 | -5 | 9 | 16
C1=CCC(CN2CCN(Cc3ccc4c(c3)OCO4)CC2)CC1 (centres undefined) | 0 | 66* | 1 | -2 | 7 | 19
Cc1cc(OCCN2CCN(Cc3ccccc3)CC2)ccc1[N+](=O)[O-] | -1 | 82* | 0 | -2 | 0 | -2
CNC(=O)CSc1nc(-c2ccc(F)cc2)cc(C(F)(F)F)c1C#N | -1 | 15 | 0 | 4 | nt | nt
O=[N+]([O-])c1ccccc1S(=O)(=O)N1CCN(CC2CC=CCC2)CC1 (centres undefined) | 1 | 31 | 0 | 2 | nt | nt
CCC1CCCCN1S(=O)(=O)c1ccc(Cl)c(Cl)c1 (centres undefined) | -1 | 15 | 0 | 5 | nt | nt
O=C(CC(=O)c1ccco1)Nc1cc(Cl)ccc1Cl | -1 | 56* | 0 | -20 | 0 | 15

Screens: PubChem, The Scripps Research Institute Molecular Screening Center
